Results on seven molecules are retold here after PubChem BioAssay (NCI).

Some test systems named below: HCT-15 colon; HT29 colon; SNB-75 CNS; SNB-19 CNS; U251 CNS; PC-3 prostate; SK-MEL-5 melanoma; UACC-62 melanoma; LOX IMVI melanoma; SK-MEL-28 melanoma; SK-MEL-2 melanoma; EKVX NSCLC; SN12C renal; UO-31 renal; TK-10 renal; A498 renal; MOLT-4 leukemia.
Assay in all cases: NCI-60 one-dose screen, 48 h (100 = growth as untreated, 0 = no growth, -100 = all killed)
For a further experiment, the system named is ACHN renal. The following applies: 10 µM unless noted.
The test system of the next experiment is CAKI-1 renal. As to conditions: 10 µM unless noted.
In the next experiment the test system is CCRF-CEM leukemia. The following applies: 10 µM unless noted.

Compounds without any hit were thinned out: in the full panel of roughly 83,000, 20% have a hit.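 Compound tested at a single concentration for 48 hours in 96-well plates; a percent growth value below 10 was scored as active.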 Values without a mark were called inactive. Calls of active or inactive are those of the source.

Consider `O=C(c1ccc(Nc2nccc(NCCCNc3ccnc4cc(Cl)ccc34)n2)cc1)N1CCCCC1`, for which the growth is 92.2% with HCT-15 colon (10 µM unless noted); 19.7% with HT29 colon (10 µM unless noted); 90.5% in the experiment on SNB-75 CNS (10 µM unless noted); 35% in the experiment with SNB-19 CNS (10 µM unless noted); 23% with U251 CNS (10 µM unless noted); 36.5% in the experiment on PC-3 prostate (10 µM unless noted). The growth in the experiment with SK-MEL-5 melanoma (10 µM unless noted) is 43.7%; with UACC-62 melanoma (10 µM unless noted), 21.4%; in the experiment with LOX IMVI melanoma (10 µM unless noted) it was -14.3% (active); in the experiment with SK-MEL-28 melanoma (10 µM unless noted), 71.8%; in the experiment with SK-MEL-2 melanoma (10 µM unless noted) it was 64.5%; with EKVX NSCLC (10 µM unless noted) it was 57%. The growth was 34.3% in the experiment with SN12C renal (10 µM unless noted); 82.3% in the experiment on UO-31 renal (10 µM unless noted); 73.2% with TK-10 renal (10 µM unless noted); 79.9% in the experiment with ACHN renal; 89.9% with CAKI-1 renal; 69.1% with A498 renal (10 µM unless noted). Also, the growth was 37.1% in the experiment with CCRF-CEM leukemia and 25.3% in the experiment with MOLT-4 leukemia (10 µM unless noted).

`COc1ccc(/C=N\Nc2nc(SCC(C)C)nc(-c3ccc(OC)cc3)c2C#N)cc1`: the growth was 71% in the experiment on HCT-15 colon (10 µM unless noted); 56.4% in the experiment with HT29 colon (10 µM unless noted); -23.3% (active) in the experiment with SNB-75 CNS (10 µM unless noted); 31% with SNB-19 CNS (10 µM unless noted); -7.88% (active) in the experiment with U251 CNS (10 µM unless noted); 53.6% with PC-3 prostate (10 µM unless noted). In addition, the growth with SK-MEL-5 melanoma (10 µM unless noted) is 77.2%; with UACC-62 melanoma (10 µM unless noted) it was 86.1%; with LOX IMVI melanoma (10 µM unless noted) it was 31.9%; in the experiment on SK-MEL-28 melanoma (10 µM unless noted) it was 101%; in the experiment on SK-MEL-2 melanoma (10 µM unless noted), 87%; with EKVX NSCLC (10 µM unless noted) it was 35.1%. The growth in the experiment with SN12C renal (10 µM unless noted) is 2.1% (active); with UO-31 renal (10 µM unless noted), -53.5% (active); in the experiment with TK-10 renal (10 µM unless noted), -54.7% (active); in the experiment with ACHN renal, -71.7% (active); in the experiment on CAKI-1 renal, 9.54% (active); in the experiment with A498 renal (10 µM unless noted) it was -7.9% (active). Further, the growth in the experiment with CCRF-CEM leukemia was 38.6%; with MOLT-4 leukemia (10 µM unless noted) it was 30.2%.

Turning to `COC(=O)c1c2c(c(C)[n+]([O-])c1C)C(=O)C(NCCN1CCOCC1)=CC2=O`, the growth in the experiment on HCT-15 colon (10 µM unless noted) is 69.1%; with HT29 colon (10 µM unless noted), 27.4%; in the experiment with SNB-75 CNS (10 µM unless noted), 106%; with SNB-19 CNS (10 µM unless noted), 87.5%; in the experiment with U251 CNS (10 µM unless noted), 83.6%; in the experiment with PC-3 prostate (10 µM unless noted) it was 75.2%. Also, the growth is 48.5% in the experiment on SK-MEL-5 melanoma (10 µM unless noted); 68.4% in the experiment with UACC-62 melanoma (10 µM unless noted); 57.2% in the experiment on LOX IMVI melanoma (10 µM unless noted); 95.2% with SK-MEL-28 melanoma (10 µM unless noted); 78.2% in the experiment with SK-MEL-2 melanoma (10 µM unless noted); 65.8% with EKVX NSCLC (10 µM unless noted). The growth in the experiment on SN12C renal (10 µM unless noted) was 59%; in the experiment with UO-31 renal (10 µM unless noted), 82.2%; in the experiment on TK-10 renal (10 µM unless noted), 111%; with ACHN renal, 85.5%; in the experiment with CAKI-1 renal it was 73%; in the experiment with A498 renal (10 µM unless noted) it was 129%. Moreover, the growth is 80.2% in the experiment with CCRF-CEM leukemia and 88.1% in the experiment with MOLT-4 leukemia (10 µM unless noted).

Take `COc1cc(/C=C2\C(=O)N(CCCCn3c4ccccc4c(=O)c4ccccc43)c3ccccc32)cc(OC)c1O`: the growth was 36.3% in the experiment on HCT-15 colon (10 µM unless noted); 41.6% in the experiment with HT29 colon (10 µM unless noted); 51.7% with SNB-75 CNS (10 µM unless noted); 62.7% in the experiment with SNB-19 CNS (10 µM unless noted); 67.5% with U251 CNS (10 µM unless noted); 39.9% with PC-3 prostate (10 µM unless noted). The growth in the experiment with SK-MEL-5 melanoma (10 µM unless noted) is 55.3%; with UACC-62 melanoma (10 µM unless noted), 37.5%; in the experiment on LOX IMVI melanoma (10 µM unless noted) it was 52.8%; in the experiment on SK-MEL-28 melanoma (10 µM unless noted), 68.5%; in the experiment on SK-MEL-2 melanoma (10 µM unless noted), 26.5%; in the experiment on EKVX NSCLC (10 µM unless noted) it was 74%. Besides, the growth was 71.1% with SN12C renal (10 µM unless noted); 49.5% in the experiment with UO-31 renal (10 µM unless noted); 120% with TK-10 renal (10 µM unless noted); 63.3% in the experiment on ACHN renal; 52% in the experiment on CAKI-1 renal; 75.5% in the experiment with A498 renal (10 µM unless noted). Moreover, the growth was 15.9% with CCRF-CEM leukemia and 29% in the experiment on MOLT-4 leukemia (10 µM unless noted).

With `COc1ccc(C(=O)/C=C/c2ccc(OCc3ccc(Cl)cc3)cc2)cc1OC`, the growth with HCT-15 colon (10 µM) was 92.9%; in the experiment with HCT-15 colon (100 µM) it was 34.1%; with HT29 colon (10 µM), 87.2%; in the experiment on HT29 colon (100 µM), 35.8%; in the experiment with SNB-75 CNS (10 µM), 96.9%; in the experiment on SNB-75 CNS (100 µM), -26.3% (active). Besides, the growth was 105% in the experiment with SNB-19 CNS (10 µM); -47.3% (active) in the experiment with SNB-19 CNS (100 µM); 93.2% with U251 CNS (10 µM); -90.3% (active) with U251 CNS (100 µM); 97.5% with PC-3 prostate (10 µM); 16.9% in the experiment with PC-3 prostate (100 µM). The growth in the experiment with SK-MEL-5 melanoma (10 µM) was 92.3%; in the experiment with SK-MEL-5 melanoma (100 µM), -10.4% (active); in the experiment on UACC-62 melanoma (10 µM) it was 96.1%; with UACC-62 melanoma (100 µM), 23.6%; with LOX IMVI melanoma (10 µM) it was 88.8%; in the experiment with LOX IMVI melanoma (100 µM), 22.1%. Besides, the growth is 103% in the experiment on SK-MEL-28 melanoma (10 µM); 55.9% in the experiment with SK-MEL-28 melanoma (100 µM); 98.3% in the experiment with SK-MEL-2 melanoma (10 µM); 48.5% with SK-MEL-2 melanoma (100 µM); 109% in the experiment on EKVX NSCLC (10 µM); 29.1% with EKVX NSCLC (100 µM). In addition, the growth in the experiment with SN12C renal (10 µM) is 107%; in the experiment with SN12C renal (100 µM), 28.5%; with UO-31 renal (10 µM), 85.8%; in the experiment on UO-31 renal (100 µM) it was 41.4%; with TK-10 renal (10 µM), 101%; in the experiment with TK-10 renal (100 µM), 0.092% (active). In addition, the growth was 103% in the experiment on ACHN renal; 85.5% in the experiment on A498 renal (10 µM); -33.3% (active) with A498 renal (100 µM); 73.4% [100 µM] in the experiment on CCRF-CEM leukemia; 90.4% with MOLT-4 leukemia (10 µM); 62.8% in the experiment with MOLT-4 leukemia (100 µM).

`COc1ccc(/C=C(\C#N)c2cc3ccccc3[nH]2)cc1`: the growth is 14% in the experiment on HCT-15 colon (10 µM unless noted); 8.16% (active) with HT29 colon (10 µM unless noted); 18.6% with SNB-75 CNS (10 µM unless noted); 39.7% with SNB-19 CNS (10 µM unless noted); 18.7% in the experiment with U251 CNS (10 µM unless noted); 51% with PC-3 prostate (10 µM unless noted). In addition, the growth in the experiment with SK-MEL-5 melanoma (10 µM unless noted) was 22.2%; with UACC-62 melanoma (10 µM unless noted), 31.4%; in the experiment on LOX IMVI melanoma (10 µM unless noted), 30.3%; in the experiment with SK-MEL-28 melanoma (10 µM unless noted), 49.5%; in the experiment with SK-MEL-2 melanoma (10 µM unless noted), 26.2%; in the experiment with EKVX NSCLC (10 µM unless noted) it was 45.3%. Also, the growth with SN12C renal (10 µM unless noted) was 42.2%; with UO-31 renal (10 µM unless noted), 46.9%; in the experiment on TK-10 renal (10 µM unless noted) it was 53.6%; in the experiment with ACHN renal, 56.5%; in the experiment on CAKI-1 renal, 33.9%; in the experiment with A498 renal (10 µM unless noted), 32.1%. For the same molecule, the growth is 13.5% with CCRF-CEM leukemia and 24.4% with MOLT-4 leukemia (10 µM unless noted).

Regarding `Cc1ccc(C(=O)c2ccc(CC(=O)N=Nc3c(O)[nH]c4ccc(OC(F)(F)F)cc34)n2C)cc1`, the growth in the experiment on HCT-15 colon (10 µM unless noted) is 93.3%; with HT29 colon (10 µM unless noted), 107%; in the experiment on SNB-75 CNS (10 µM unless noted), 82.1%; with SNB-19 CNS (10 µM unless noted), 94%; in the experiment with U251 CNS (10 µM unless noted) it was 97%; with PC-3 prostate (10 µM unless noted) it was 98.6%. The growth is 97.3% in the experiment on SK-MEL-5 melanoma (10 µM unless noted); 106% in the experiment on UACC-62 melanoma (10 µM unless noted); 89.8% with LOX IMVI melanoma (10 µM unless noted); 99.9% in the experiment with SK-MEL-28 melanoma (10 µM unless noted); 95.9% with SK-MEL-2 melanoma (10 µM unless noted); 75.5% with EKVX NSCLC (10 µM unless noted). The growth with SN12C renal (10 µM unless noted) is 95%; in the experiment on UO-31 renal (10 µM unless noted), 72.7%; in the experiment with TK-10 renal (10 µM unless noted), 137%; in the experiment with ACHN renal, 93.8%; in the experiment on CAKI-1 renal it was 91.1%; with A498 renal (10 µM unless noted), 86.7%. Besides, the growth in the experiment on CCRF-CEM leukemia was 99.1%; with MOLT-4 leukemia (10 µM unless noted), 89.4%.
